Hits are enriched below; roughly 1.4% of the tested compounds scored in any of these assays.
12-LOX inh – blocks human arachidonate 12S-lipoxygenase. P18054. purified 12hLO, xylenol orange hydroperoxide absorbance. Potency, µM (top dose mostly 108 µM), actives largely listed as inhibitors. 1.1% of 580,000 active. AID 1671190
Target sequence (P18054 whole entry, looked up): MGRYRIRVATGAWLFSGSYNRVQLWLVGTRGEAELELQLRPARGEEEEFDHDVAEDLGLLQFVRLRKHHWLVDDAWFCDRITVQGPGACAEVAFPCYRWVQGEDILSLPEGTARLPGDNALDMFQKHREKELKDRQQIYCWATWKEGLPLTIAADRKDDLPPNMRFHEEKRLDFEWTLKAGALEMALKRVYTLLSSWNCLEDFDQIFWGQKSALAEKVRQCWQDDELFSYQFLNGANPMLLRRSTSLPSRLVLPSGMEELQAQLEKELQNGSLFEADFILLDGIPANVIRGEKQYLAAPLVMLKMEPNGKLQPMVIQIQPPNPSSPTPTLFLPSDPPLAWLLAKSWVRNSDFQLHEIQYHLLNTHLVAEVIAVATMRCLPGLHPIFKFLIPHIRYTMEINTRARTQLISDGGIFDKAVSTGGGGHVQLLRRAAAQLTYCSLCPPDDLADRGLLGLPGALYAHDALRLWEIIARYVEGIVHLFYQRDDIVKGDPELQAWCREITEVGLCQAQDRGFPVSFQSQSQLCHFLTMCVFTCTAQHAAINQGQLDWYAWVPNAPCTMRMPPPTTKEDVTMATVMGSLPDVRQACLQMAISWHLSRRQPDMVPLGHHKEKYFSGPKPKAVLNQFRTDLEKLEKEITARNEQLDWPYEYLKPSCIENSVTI
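Hydroperoxide product was detected by ferrous iron/xylenol orange as the 573 to 405 nm absorbance ratio. Arachidonic acid at 40 uM (final) was turned over for 30 min at room temperature by 150 nM human 12hLO, pH 7.0 Hepes buffer, after 15 min compound preincubation.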
Vif-A3G inh – Vif-A3G binding inhibition. Q9HC16. HeLa A3G-eYFP + Vif (tagged APOBEC3G with the HIV-1 protein that degrades it), YFP fluorescence, overnight. Potency, µM (top dose mostly 46.1 µM), actives largely listed as inhibitors. 0.076% of 410,000 active; further: nearly all actives have a fitted effect of over 60% in size
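Read-out is eYFP fluorescence (Ex 488/Em 500-530) from Vif-expressing HeLa A3G-eYFP cells; more signal means A3G escaped Vif-mediated degradation. Cells plated overnight, compound pinned in, incubated overnight at 37 deg C.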
PTAP TSG101 blk – blocks PTAP/TSG101 interaction to inhibit HIV-1 budding. Q99816. Fluorescence polarization, FITC-PTAP peptide / Tsg101 binding. Potency, µM (doses to about 115 µM), most hits filed as inhibitors. 340,000 tested, under 10 active. AID 493005; active means well fitted inhibition curve with a large enough effect in the main read-out, with a control signal flat, not every such curve was filed as active; inconclusive means small, poorly fitted or top-dose-only effect, or effect the other way, or a change in a side signal; inactive means no such curve, though single readings can be large or run the other way
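Steps: Tsg101 binding domain dispensed (10 uM final), compounds pinned in DMSO, FITC-labeled PTAP-motif peptide added (50 nM final); after 20 min binding at room temperature, polarization measured.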
Vif-A3F inh – blocks the Vif interaction with APOBEC3F | HeLa A3F-eYFP + Vif (tagged APOBEC3F with the HIV-1 protein that degrades it), YFP fluorescence increase | Potency, µM (top dose mostly 46.1 µM) | 0.2% of 390,000 active | AID 602313; further: nearly all actives have a fitted effect of over 65% in size
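HeLa cells stably expressing A3F-eYFP plus Vif, plated and incubated overnight at 37 deg C, then exposed to compounds overnight at 37 deg C. Blocked degradation read as raised yellow fluorescence (Ex 488/Em 500-530).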
Akt phos inh – Akt phosphorylation inhibition; Neuro2A IGF-stimulated pAkt S473 HTRF, 20 min; hits give low values; activity change, % for hits at 50 µM; 0.32% of 360,000 active; AID 651550; in the data active means activity change below about -80%; inconclusive means mostly about -51% to -80%
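Neuro2A cells (4,500/well, DMEM with 0.5% FBS) were treated with compound at a single 50 µM final concentration, stimulated with 6 nM IGF for 20 min at 37 °C, and lysed. Phospho-Akt Ser473 was read by HTRF as 665/615 ratio ×10^4.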
ASM inhibitor – human S-ASM enzyme inhibition; placental ASM, HMU-PC fluorogenic substrate, 60 min; P17405; Potency, µM (series often up to 57.5 µM), most hits filed as inhibitors; 0.006% of 340,000 active
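qHTS format. ASM enzyme prepared from human placenta hydrolyses the fluorogenic substrate HMU-PC0 (9 uM final) over 60 min at 37 °C after a 10 min compound preincubation.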
Each line names hits and unclear results; the compound was inactive in the other large screens; ! = not active in a repeat. Unless noted, the call rests on the fitted dose curve; in most records, active means well fitted curve in the direction sought with a large enough effect; inconclusive means small, poorly fitted or top-dose-only effect, or another doubt; inactive means no such curve, though single readings can be large; an effect the other way counts as inactive or inconclusive.

O=C(N/N=C/C=C/c1ccco1)c1ccncc1	Vif-A3F inh 11.2µM
O=C(COc1ccc(-c2ccccc2)cc1Cl)c1ccc[nH]1	none (no result: Vif-A3G inh, PTAP TSG101 blk, Vif-A3F inh, Akt phos inh, ASM inhibitor)
O=c1oc2ccccc2c2oc3cc(O)c(O)cc3c12	12-LOX inh 6.3µM, Vif-A3F inh inconclusive
O=C(NNC(=S)NC1CCCCC1)c1ccccc1Br	none
COc1ccc2cc(C(=O)N3CCN(c4ccccc4F)CC3)[nH]c2c1	12-LOX inh inconclusive
COc1ccc(C2C(C#N)=C(N)OC3=C2C(=O)CC(c2ccccc2)C3)cc1 (stereo unspecified)	none (no result: Vif-A3G inh, PTAP TSG101 blk, Vif-A3F inh, Akt phos inh, ASM inhibitor)
O=C(NN1C(=O)/C(=C/C=C/c2ccco2)SC1=S)c1ccncc1	12-LOX inh 50.1µM
COCC(=O)N[C@@H]1C[C@H](Cn2cc(CN3CCS(=O)(=O)CC3)nn2)[C@@H](O)[C@H]1O	none (no result: Vif-A3G inh, PTAP TSG101 blk, Vif-A3F inh, Akt phos inh, ASM inhibitor)
Cc1ccn2c(Nc3ccc4c(c3)OCCO4)c(-c3ccc(Cl)s3)nc2c1	12-LOX inh inconclusive (no result: PTAP TSG101 blk, Akt phos inh, ASM inhibitor)
O=C(Cn1nc(-c2cccs2)c2ccccc2c1=O)NCC(F)(F)F	none (no result: Vif-A3G inh, PTAP TSG101 blk, Vif-A3F inh, Akt phos inh, ASM inhibitor)
Cc1cccc(NC(=O)c2ccc(COc3ccccc3)o2)n1	none
Nc1ccccc1C1CC1	12-LOX inh 7.08µM (no result: Vif-A3G inh, PTAP TSG101 blk, Vif-A3F inh, Akt phos inh, ASM inhibitor)
CC(C)(C)c1nnc(NC(=O)CS(=O)(=O)Cc2ccccc2)s1	12-LOX inh 39.8µM!
C/C(=N\NC(=O)c1ccccc1)c1ccccc1	none (no result: Vif-A3G inh, PTAP TSG101 blk, Vif-A3F inh, Akt phos inh, ASM inhibitor)
O=[N+]([O-])c1ccc(N2CCN(Cc3cccc([N+](=O)[O-])c3)CC2)cc1	none
Clc1ccccc1-c1nc(-n2ccnc2)c2ccccc2n1	12-LOX inh 56.2µM (no result: Vif-A3G inh, PTAP TSG101 blk, Vif-A3F inh, Akt phos inh, ASM inhibitor)
Cc1ccc(NC(=O)CCCc2cccs2)c(Br)c1	none (no result: Vif-A3G inh, PTAP TSG101 blk, Vif-A3F inh, Akt phos inh, ASM inhibitor)
N#Cc1ccccc1NC(=O)CSc1nc(-c2ccccc2)cc(C(F)(F)F)c1C#N	Vif-A3F inh 11.2µM (no result: PTAP TSG101 blk, Akt phos inh, ASM inhibitor)
CC(=O)c1ccc(NC(=O)Cn2cc(C(C)=O)c3ccccc32)cc1	none (no result: Vif-A3G inh, PTAP TSG101 blk, Vif-A3F inh, Akt phos inh, ASM inhibitor)
Cc1sc2ccc3sccc3c2[n+]1C	12-LOX inh 11µM
COc1cccc(CN(CCC(=O)O)Cc2cccc(OC)c2)c1	12-LOX inh 17.8µM (no result: PTAP TSG101 blk, ASM inhibitor)
CCOc1cc(C2C(C(=O)OC)=C(C)N=C3SC(C)C(=O)N32)ccc1OC(C)=O (stereo unspecified)	none
COc1ccc(C2NCCc3c2[nH]c2ccccc32)cc1CSc1nc2ccccc2s1 (stereo unspecified)	12-LOX inh 31.6µM
CCOC(=O)c1ccc(N2NC(=O)/C(=C/c3ccc(OC(=O)c4ccco4)c(OC)c3)C2=O)cc1	12-LOX inh 22.4µM (no result: Vif-A3G inh, PTAP TSG101 blk, Vif-A3F inh, Akt phos inh, ASM inhibitor)
O=c1cnc(-c2ccc(Cl)cc2)cn1O	12-LOX inh 50µM
O=[N+]([O-])c1ccc(CN2CCN(c3ccc([N+](=O)[O-])cc3)CC2)cc1	12-LOX inh 3.5µM
O=[N+]([O-])c1ccc(CN2CCN(c3ccc4ccccc4n3)CC2)cc1	12-LOX inh 50µM
O=C(N/N=C/c1cccc(Cl)c1Cl)C1CC1	none (no result: Vif-A3G inh, PTAP TSG101 blk, Vif-A3F inh, Akt phos inh, ASM inhibitor)
O=C(O)CCCCCNC(=O)Cn1ccc2c(Cl)cccc21	none (no result: Vif-A3G inh, PTAP TSG101 blk, Vif-A3F inh, Akt phos inh, ASM inhibitor)
O=C(Nc1cccc2ncccc12)c1ccc2ccccc2c1	12-LOX inh 11µM (no result: Vif-A3G inh, PTAP TSG101 blk, Vif-A3F inh, Akt phos inh, ASM inhibitor)
Cc1ccc(/C=C/C(=O)c2ccccc(=O)c2O)cc1C	12-LOX inh 44.7µM, Vif-A3F inh inconclusive
Cc1cc(C)c(NC(=O)c2ccc3c(c2)NC(=O)C(C)S3)c(C)c1 (stereo unspecified)	none
CCSC1=N/C(=C\c2ccccc2OC)C(=O)S1	none (no result: Vif-A3G inh, PTAP TSG101 blk, Vif-A3F inh, Akt phos inh, ASM inhibitor)
c1ccc(-n2cnc3cc(NCc4ccncc4)ccc32)cc1	Akt phos inh -102.9%
O=C(NCC1Cn2cccc2CN1Cc1ccccc1)C1CC1 (stereo unspecified)	none (no result: Vif-A3G inh, PTAP TSG101 blk, Vif-A3F inh, Akt phos inh, ASM inhibitor)
O=C1c2ccccc2C(=O)c2c1ccc(O)c2O	12-LOX inh 2.3µM!, PTAP TSG101 blk inconclusive
CC1CC(=O)C2=C(C1)OC(N)=C(C#N)C2c1coc2ccccc2c1=O (stereo unspecified)	Vif-A3F inh 11µM
Cc1nn(C)c(C)c1CN(C)C(=O)CCCC(=O)O	12-LOX inh 17.8µM
C/C(=N/Nc1ccc(S(N)(=O)=O)cc1[N+](=O)[O-])c1ccc(Br)s1	none (no result: Vif-A3G inh, PTAP TSG101 blk, Vif-A3F inh, Akt phos inh, ASM inhibitor)
CCn1cc(-c2cc(C(F)(F)F)n3nc(C(=O)O)cc3n2)c(C)n1	Akt phos inh -111.9%
CCN(CC)CCn1c2ccccc2c(=O)c2c(O)ccc(O)c21	12-LOX inh 25µM
O=C(O)/C=C/c1ccc(Oc2ccc(Cl)cc2)cc1	none (no result: Vif-A3G inh, PTAP TSG101 blk, Vif-A3F inh, Akt phos inh, ASM inhibitor)
CN(Cc1ccccc1)C(=O)C[C@@H]1CCNC[C@@H]1Cc1cc(-c2ccccc2)on1	none (no result: Vif-A3G inh, PTAP TSG101 blk, Vif-A3F inh, Akt phos inh, ASM inhibitor)
O=C1NC2(CCCc3ccccc32)C(=O)N1Cc1nnc(-c2ccccc2Br)o1 (stereo unspecified)	none
O=[N+]([O-])c1ccc(NC(=S)NCCc2ccc(Cl)cc2)cc1	12-LOX inh inconclusive
Cc1ccc(Nc2nc(-c3ccncc3)nc3ccccc23)cc1	none
Cc1sc2c3ccsc3ccc2[n+]1C	12-LOX inh 16µM, Vif-A3F inh inconclusive
CC(C)CNC(=O)C(=O)Nc1ccc2cc[nH]c2c1	12-LOX inh 35.5µM (no result: Vif-A3G inh, PTAP TSG101 blk, Vif-A3F inh, Akt phos inh, ASM inhibitor)
CSc1ccc(-c2nc3c(C)cccn3c2Nc2ccc3c(c2)OCCO3)cc1	12-LOX inh 1.41µM (no result: PTAP TSG101 blk, Akt phos inh, ASM inhibitor)
Cc1cc(-c2n[nH]c(=S)n2/N=C/c2ccc(Cl)c([N+](=O)[O-])c2)n[nH]1	12-LOX inh 40µM, Vif-A3G inh inconclusive

Screening data deposited in PubChem BioAssay by National Center for Advancing Translational Sciences (NCATS).
